ABCB6 inh 2: ABCB6 transporter inhibitors, primary screen, K562-ABCB6 cells, flow cytometry, MLPCN library | ATP-binding cassette sub-family B member 6 (Homo sapiens), Q9NP58 | K562-ABCB6 porphyrin accumulation, 1 h; hits give low values | fluorescence ratio to DMSO, % at 10 µM | actives 0.19% (n = 360,000) | AID 602162, 2011;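 active = fluorescence ratio to DMSO below 75%, the collection mean minus 3 SD; inconclusive = too few cells collected in the well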;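 also: signal is porphyrin accumulated inside mitochondria; lower ratio means ABCB6 inhibition with less porphyrin fluorescence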
Target sequence (Q9NP58 whole entry, looked up): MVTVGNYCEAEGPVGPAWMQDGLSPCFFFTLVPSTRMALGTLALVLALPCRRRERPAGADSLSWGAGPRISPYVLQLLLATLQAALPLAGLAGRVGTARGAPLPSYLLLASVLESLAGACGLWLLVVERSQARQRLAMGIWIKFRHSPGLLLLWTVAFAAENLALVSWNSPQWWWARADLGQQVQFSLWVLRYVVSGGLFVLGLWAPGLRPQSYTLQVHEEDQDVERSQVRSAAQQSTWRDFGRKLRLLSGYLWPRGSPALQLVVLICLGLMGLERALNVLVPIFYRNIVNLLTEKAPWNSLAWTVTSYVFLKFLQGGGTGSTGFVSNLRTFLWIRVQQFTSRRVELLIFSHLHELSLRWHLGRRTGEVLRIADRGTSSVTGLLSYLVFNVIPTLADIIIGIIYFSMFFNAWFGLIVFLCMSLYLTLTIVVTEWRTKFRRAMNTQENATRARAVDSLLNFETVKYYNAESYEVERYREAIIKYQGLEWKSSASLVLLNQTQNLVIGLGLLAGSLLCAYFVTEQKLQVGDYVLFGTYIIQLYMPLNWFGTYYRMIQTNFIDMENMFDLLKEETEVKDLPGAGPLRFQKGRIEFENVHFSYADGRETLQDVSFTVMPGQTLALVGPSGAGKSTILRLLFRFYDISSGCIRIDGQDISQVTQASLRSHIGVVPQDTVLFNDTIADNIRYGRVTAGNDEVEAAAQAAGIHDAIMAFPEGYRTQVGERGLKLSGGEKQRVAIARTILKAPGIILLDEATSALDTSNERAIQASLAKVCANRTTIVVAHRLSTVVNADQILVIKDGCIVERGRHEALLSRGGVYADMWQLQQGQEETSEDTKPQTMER
Exocytosis inh: LAMP-1 surface exposure blockers, TALL-104 cells – cell-based, flow cytometry, MLPCN library, primary screen. TALL-104 LAMP-1 surface exposure; cells stimulated with thapsigargin and PMA. inhibition, % at 10 µM. actives 0.66% (n = 360,000). AID 651702, 2012;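 active = inhibition above about 55%, limit read from the data; inconclusive = no clear call, values can overlap the other calls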
Myeloid diff 2: induction of myeloid progenitor differentiation, primary screen, cell-based, flow cytometry, MLPCN library. calls only at 10 µM. AID 624256, 2012. ER-HoxA9 myeloid progenitors, lysozyme-GFP differentiation. actives 1% (n = 360,000);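 active = normalized GFP-positive differentiation at or above the plate's own cutoff, the solvent-only control mean plus 3 SD; inconclusive = no clear call, values can overlap the other calls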;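 also: cells exposed to compound for four days before flow analysis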
Hits are given with their value; - = inactive; ? = inconclusive; . = no result given; + = active, no number. Shown are actives, neighbours in structure and some others; about 1.8% of the full set was active somewhere.

SMILES | ABCB6 inh 2 | Exocytosis inh | Myeloid diff 2
CCCCNC(=O)c1cc2c(=O)n3cccc(C)c3nc2n(Cc2ccccc2)c1=N | - | - | +
CC(=O)Nc1sc2c(c1C(c1ccccc1Cl)N1CCN(CCO)CC1)CCCC2 (centres undefined) | - | - | +
CCCCCCC[C@@H](C/C=C/CCC(=O)N(C)C/C(=C/Cl)C/C(=C\C(=O)N1CC(OC)=CC1=O)OC)OC | - | - | -
COc1ccccc1NC(=O)CN1CCN(c2ccccc2)CC1 | - | - | -
O=C(O)CC(Cn1[nH]nnc1=S)c1ccccc1 (centres undefined) | - | - | +
CCOC(=O)C1=C(CNCc2ccc(F)cc2)NC(=O)NC1c1cccc([N+](=O)[O-])c1 (centres undefined) | - | - | -
CC(C(=O)NCc1ccc(F)cc1)c1ccc([N+](=O)[O-])cc1 (centres undefined) | - | - | -
N#Cc1ccc(C(=O)N2CCCC(c3cc(C(=O)NCc4cccnc4)no3)C2)cc1 (centres undefined) | - | - | -
CCO/N=C(\C)c1c(O)c2ccccc2n(C)c1=O | - | - | -
O=C(Nc1nc(-c2ccccc2)cs1)c1ccc(N2CCOCC2)c([N+](=O)[O-])c1 | - | 84.4 | -
Cc1ccc(CNC(=O)COC(=O)c2cnc(C)cn2)cc1 | - | - | -
Cc1cccc(NC(=S)N2CCN(C(=O)c3ccco3)CC2)c1C | - | - | -
NS(=O)(=O)c1cccc(NC(=O)COC(=O)c2ccccc2C(=O)c2ccccc2)c1 | - | - | -
CCOc1ccc2ccccc2c1C(=O)N1CCN(c2ccccc2)CC1 | - | - | +
COc1cc(C2C(C#N)=C(N)N(c3ccc(F)cc3)C3=C2S(=O)(=O)CC3)ccc1O (centres undefined) | - | - | +
CC1CN(C(C)C(=O)NNC(=O)c2ccc(F)cc2)CC(C)O1 (centres undefined) | - | - | +
Cc1ccc(CNC(=O)C2CCCN(S(=O)(=O)N3CCC(C)CC3)C2)cc1 (centres undefined) | - | - | -
CCCCCCN1C[C@H](O)[C@@H](n2cc(C3CC3)nn2)C[C@@H]1c1ccc(OC)cc1 | - | - | +
O=C(O)C1C2C=CC(O2)C1C(=O)Nc1ccc(S(=O)(=O)Nc2ccccc2)cc1 (centres undefined) | - | 101.6 | -
CCNC(=O)c1cc2c(=O)n3cccc(C)c3nc2n(CCc2ccccc2)c1=N | - | - | -
Cc1nn(CC2CC2)c(=O)n1-c1ccc(Oc2ccccc2)cc1 | - | - | -
Cc1cc2oc(=O)cc(-c3cc4ccccc4o3)c2cc1O | - | - | -
O=C(C1CCCN(S(=O)(=O)c2cccc3nonc23)C1)N1CCN(c2cccc(Cl)c2)CC1 (centres undefined) | - | - | +
COc1ccc(NCC(=O)NN=C2CCS(=O)(=O)c3ccc(F)cc32)cc1 | - | - | -
O=C(NCCCN1CCOCC1)c1ccc2c(c1)N(Cc1ccccc1F)C(=O)c1ccccc1S2=O (centres undefined) | - | - | -
SMILES | ABCB6 inh 2 | Exocytosis inh | Myeloid diff 2
CC(=O)c1ccc(NC(=O)Nc2cccc3ccccc23)cc1 | - | - | -
COc1cccc(-c2csc(NNC(=O)c3cccs3)n2)c1 | - | - | -
COc1ccccc1NS(=O)(=O)c1ccc(C)c(C(=O)NCC2(N(C)C)CCCCC2)c1 | - | - | -
CN(C)S(=O)(=O)c1cccc(NC(=O)c2sccc2-c2ccccc2)c1 | - | - | +
O=C(O)c1ccc(COc2ccccc2C=C2C(=O)c3ccccc3C2=O)cc1 | - | - | +
O=C(Nc1ccccc1C(=O)Nc1ccccc1C(=O)O)c1ccccc1 | - | - | -
CC(=O)/C(N=Nc1cc(C)ccc1O)=C(\C)O | - | - | +
CCOC(=O)Cn1ccc2cc(S(=O)(=O)N3CCCC3)ccc21 | - | - | -
O=C(/C=C/c1ccc([N+](=O)[O-])s1)N1CCCC1 | - | - | +
O=C(COC(=O)CCCN1C(=O)c2cccc3cccc(c23)C1=O)Nc1cccc(C(F)(F)F)c1 | - | - | -
Cc1c2cc(O)c(=O)cc-2oc2cc(O)c(O)cc12 | - | - | +
CC1CCCCC12NC(=O)N(CC(=O)NCCc1ccccc1)C2=O (centres undefined) | - | - | -
Cc1nn(-c2ccccc2)c(N2CCCC2)c1/C=N/NC(=O)c1cccc(S(=O)(=O)Nc2ccc(Cl)cc2)c1 | - | - | +
CCOC(=O)N1CCN(S(=O)(=O)N2CCCC(C(=O)NCc3cc(OC)ccc3OC)C2)CC1 (centres undefined) | - | - | -
CN1CCc2c(sc3c2C(=O)NC(c2ccc(-c4ccc(Cl)cc4)o2)N3)C1 (centres undefined) | - | - | +
O=C(/C(=C/c1ccc(Cl)cc1)c1nc2ccccc2[nH]1)c1ccccc1 | - | - | +
CC(=O)Oc1ccc(C(=O)Nc2ccccc2NC(=O)c2ccc(OC(C)=O)cc2)cc1 | - | 58 | -
Cc1ccc(NS(=O)(=O)c2cccc(C(=O)Nc3cccnc3)c2)c(C)c1 | - | - | -
CCCOc1ccc(CNC(=O)C2CCN(c3nnc(N4CCCC4=O)s3)CC2)cc1 | - | - | -
O=S(=O)(c1ccccc1F)N1CCN(CCc2ccccc2)CC1 | - | - | -
CCOC(=O)c1ccc(NC(=O)Nc2ccn(C)n2)cc1 | - | - | +
COc1ccc(N2CCc3c(C)nc4c(OC)cccc4c32)cc1 | - | - | ?
CN(CCc1ccccc1)C(c1ccnc2ccccc12)c1nnnn1-c1ccc2c(c1)OCCO2 (centres undefined) | - | - | -
COc1ccc(-c2nc3n(c(=O)c2C#N)CCCS3)cc1 | - | - | -
COc1cc(/C=C/C(=O)c2c(O)ccc3c(C)cc(=O)oc23)ccc1O | - | - | -
SMILES | ABCB6 inh 2 | Exocytosis inh | Myeloid diff 2
CCOC(=O)c1c(C)n(C)c2cc(Br)c(O)c(O)c12 | - | - | -
Cc1sc2ncnc(NCC3COc4ccccc4O3)c2c1C (centres undefined) | - | - | +
c1cncc(-c2csc(-c3cccnc3)n2)c1 | - | - | -
O=C1[C@@H]2Cc3c([nH]c4ccccc34)CN2C(=O)CN1CCCO | - | - | -
Cc1cc(C)c(/C=N/NC(=O)c2nnn(-c3nonc3N)c2CN2CCC(C)CC2)c(C)c1 | - | 82 | -
Cc1ccc2c(C)c(C(=O)Nc3cccnc3)oc2c1C | - | - | -
Cc1ccc(S(=O)(=O)N2CCC(C(=O)Nc3ncccc3O)CC2)cc1 | - | - | -
CCOC(=O)N1CCN(C(=O)C[C@@H]2C[C@@]3(C(=O)OCC)CCC=C3N(Cc3ccc4c(c3)OCO4)C2=O)CC1 | - | - | -
Cc1ccc(-c2ccc([C@H]3[C@@H]4C=CCC[C@@]4(C)C(=O)N3Cc3ccccc3)c(F)c2)cc1 | - | - | -
CCOC(=O)Cc1csc(NC(=O)CC)n1 | - | - | -
Cn1c(NCCc2ccncc2)nc2cc(-c3ccsc3)sc2c1=O | - | - | -
